Screens: PubChem, The Scripps Research Institute Molecular Screening Center
A selection: hits, their analogues and other compounds. The true share with any hit is near 3.5%.
FBW7 activator = activators of human E3 ligase FBW7 | AlphaScreen FBW7–phospho-cyclin E peptide binding, activator screen | hit rate 0.13% among 650,000 | normalized activity (activation), % at 26.1 µM | AID 1259310; in the data active = normalized activity above about 1.9%;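 note: purified mutant Fbw7 with reduced substrate affinity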
Target sequence (Q969H0 whole entry, looked up): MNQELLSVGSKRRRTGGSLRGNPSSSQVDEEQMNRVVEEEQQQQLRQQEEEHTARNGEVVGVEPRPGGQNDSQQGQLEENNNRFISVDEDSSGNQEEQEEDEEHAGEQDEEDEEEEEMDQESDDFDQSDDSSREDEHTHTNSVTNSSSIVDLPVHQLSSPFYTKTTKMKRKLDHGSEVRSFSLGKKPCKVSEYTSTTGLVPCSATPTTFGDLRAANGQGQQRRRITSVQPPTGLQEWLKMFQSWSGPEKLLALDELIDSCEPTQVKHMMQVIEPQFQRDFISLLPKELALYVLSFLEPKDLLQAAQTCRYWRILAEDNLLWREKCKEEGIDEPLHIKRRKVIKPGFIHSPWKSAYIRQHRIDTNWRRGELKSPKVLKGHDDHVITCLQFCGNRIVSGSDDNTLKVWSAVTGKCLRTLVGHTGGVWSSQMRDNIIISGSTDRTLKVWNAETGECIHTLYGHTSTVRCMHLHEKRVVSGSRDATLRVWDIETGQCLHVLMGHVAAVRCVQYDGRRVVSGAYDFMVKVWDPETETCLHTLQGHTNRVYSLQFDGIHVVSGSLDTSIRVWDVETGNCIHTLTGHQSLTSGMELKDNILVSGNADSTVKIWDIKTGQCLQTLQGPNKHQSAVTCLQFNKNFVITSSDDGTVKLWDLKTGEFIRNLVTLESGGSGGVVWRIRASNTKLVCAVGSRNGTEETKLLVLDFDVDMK
TEAD-YAP inh = TEAD-YAP interaction inhibition | AID 1259422 | HEK-TIYL cells, TEAD-Gal4/YAP UAS-luciferase luminescence | inhibition, % at 9.12 µM | hit rate 1.4% among 640,000; in the data active = inhibition above about 32%;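 note: 0% = median of test compound wells and 100% = reference inhibitor wells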
MITF inh = blocks human microphthalmia-associated transcription factor. O75030. AlphaScreen MITF homodimerization, bead proximity signal. inhibition, % at 2.6 µM. hit rate 0.91% among 650,000. AID 1259374; in the data active = inhibition above about 50%;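 note: 0% = vehicle wells with protein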
GPR151 activ = activates the human receptor GPR151 | hit rate 1% among 650,000 | activation, % at 11.2 µM | PathHunter beta-arrestin GPR151 cells, luminescence | Q8TDV0; in the data active = activation above about 4.9%;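 note: 0% = median of compound wells and 100% = cells with positive control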
GPR151 conf act = human GPR151 activation, confirmation screen; shares compounds with GPR151 activ; GPR151 PathHunter beta-arrestin cells, luminescence, 90 min; % of EA-reagent control over plate median; activation, % at 11.2 µM; 6,700 tested, under 10 active;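 active = mean percent activation across replicates above the confirmation screen cutoff of 4.91%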
GPR119 counter = GPR119 activation, counter-screen for GPR151 activators; shares compounds with GPR151 activ; GPR119 PathHunter beta-arrestin cells, luminescence, 90 min; 0 = compound-well median, 100 = enzyme-acceptor control; activation, % at 11.2 µM; hit rate 0.3% among 6,700; AID 1508611;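 active = mean percent activation in the counterscreen above 29.09%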;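 note: counterscreen on off-target GPR119 to flag nonselective hits from the GPR151 activator screen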
Starred values were filed as active, the others as inactive; x = not tested or not shown.

SMILES	FBW7 activator	TEAD-YAP inh	MITF inh	GPR151 activ	GPR151 conf act	GPR119 counter
CCc1nc(SCc2cccnc2)c2c(=O)n(C)c(=O)n(C)c2n1	0.2	5.7	3.8	8.2*	0.1	4.4
Cc1ccccc1C(=O)Nc1cc(-c2nc3cc(C(C)C)ccc3o2)ccc1Cl	0.1	3.6	6.5	0.6	x	x
CCCCC[C@H](O)/C=C/[C@H]1C(=O)C[C@H](O)[C@@H]1CCCCCCC(=O)O	x	x	17.9	9.7*	0.3	10.0
COc1ccc(CCNC(=O)c2noc3c2COc2ccc(C)cc2-3)c(OC)c1	-0.1	-8.0	4.1	0.3	x	x
CC(C)Oc1ccccc1NC(=O)CSc1nnnn1C	0.1	-1.1	0.8	-0.3	x	x
CCOc1ccc(NC(=O)c2c(Cl)ccc(Cl)c2OC)cc1	0.0	9.0	1.0	-1.1	x	x
O=C(Nc1ccc(-c2cn[nH]c2)cc1)OCCc1ccccc1	-0.1	-27.9	2.1	5.0*	0.6	8.5
COC(=O)c1ccc2c(=O)n(Cc3ccc(C(=O)NC4CCCCCC4)cc3)c(=S)[nH]c2c1	-0.1	-6.7	-10.3	6.0*	-1.9	-20.6
O=C(Nc1ccc2c(c1)C(=O)NC2=O)c1ccc(N2C(=O)CCC2=O)cc1	-0.1	2.1	8.4	-1.3	x	x
Cc1ccc2cc(CN(CC3CCCO3)C(=O)C3CCC3)c3nnnn3c2c1 (centres undefined)	-0.1	11.8	4.0	8.4*	3.6	8.4
O=C(On1c(-c2ccc(F)cc2)nc2ccccc2c1=O)c1ccc(Cl)cc1	0.2	-3.1	3.5	5.1*	1.0	13.1
COCCN1C(=O)CC[C@@]23C1=NC(C(=O)OC)=C(C(=O)OC)[C@@H]2N(Cc1ccccc1)c1ccccc13	-0.1	x	-3.4	-0.3	x	x
Cc1ccc(NC(=O)c2cnc(SCc3cccnc3)n(C)c2=O)cc1C	-0.1	-28.6	-7.5	10.0*	-0.8	-17.6
COc1ccc(-n2nc(C(=O)NCC(=O)NCCCN3CCN(c4cccc(Cl)c4)CC3)c3ccccc3c2=O)cc1OC	0.1	16.6	20.2	4.9*	-0.3	-0.4
O=C1OC(/C=C/c2cccc(Cl)c2Cl)=NC/1=C\c1cccs1	0.2	11.0	17.3	0.9	x	x
Cc1cccnc1NC(=S)NC(=O)c1cccc(Cl)c1	0.0	-76.7	2.6	5.0*	1.3	14.8
O=C(Nc1ccccc1)c1cc(N2CCN(c3ccccn3)CC2)nc2ccccc12	0.3	4.8	5.9	5.1*	-0.2	-0.2
CCOC(=O)C1CCN(C(=O)/C(=C/c2cccc([N+](=O)[O-])c2)c2ccccc2)CC1	-0.3	-0.9	11.7	8.7*	-0.4	-12.9
CCN=C1S/C(=C/c2ccc(-c3ccc(Cl)cc3C(=O)O)o2)C(=O)N1CC	0.0	-1.1	-0.5	0.3	x	x
CCC1CCCCN1C(=O)CSc1nc2nc(C)c(Cc3ccccc3C)c(C)n2n1 (centres undefined)	0.1	10.0	1.3	5.2*	-0.3	1.2
COc1ccc(CN2CCN(Cc3ccc(OC)c(OC)c3OC)CC2)cc1OC	0.1	15.8	48.3	5.9*	0.2	5.7
CCN(CC)CCOc1ccc2c(c1)C(=O)c1cc(OCCN(CC)CC)ccc1-2	0.3	49.6*	8.2	14.9*	-0.7	-3.0
COc1ccc(-c2cc(C3CC3)nc(SCC(=O)c3ccc(Br)cc3)c2C#N)cc1	0.1	-1.9	6.9	-0.9	x	x
N#C/C(=C\c1ccc(F)cc1)C(=O)N1CCOCC1	0.1	-34.1	-7.8	6.3*	0.9	5.9
COc1ccc(NCc2ccc(OC)c(OC)c2OC)cc1Cl	-0.3	-30.9	17.4	7.9*	1.3	15.3
SMILES	FBW7 activator	TEAD-YAP inh	MITF inh	GPR151 activ	GPR151 conf act	GPR119 counter
C=CCNC(=O)NC(=O)COC(=O)CC(NC(N)=O)c1ccc(Cl)cc1 (centres undefined)	0.1	2.4	-2.9	4.9*	0.7	4.1
Cc1cc(-c2nnc(CCC(=O)N3CCC(O)(c4ccc(Cl)cc4)CC3)o2)c(C)o1	0.1	-35.5	-3.3	2.9	x	x
c1ccc(Oc2ccc(Nc3nc(-c4ccc5ccccc5c4)cs3)cc2)cc1	0.0	4.6	1.9	1.1	x	x
COCCN1C(=O)CC[C@@]23C1=NC(C(=O)OC)=C(C(=O)OC)[C@@H]2N(C)c1ccccc13	0.1	x	15.0	6.9*	0.7	7.9
O=C1C2C3CCC(C3)C2C(=O)N1c1ccc(OS(=O)(=O)c2ccccc2)cc1 (centres undefined)	0.1	-37.1	-12.0	7.6*	-0.1	-7.0
COc1cccc(NC(=O)c2cc3c(=O)n4ccccc4nc3n(CC(C)C)c2=N)c1	0.0	-7.5	-5.3	5.0*	-1.3	-6.5
CCCCOc1ccc(OCCCC)c2c1NC1(N2)C(=O)Nc2ccc([N+](=O)[O-])cc21	0.0	-9.1	4.9	5.1*	0.8	1.9
O=C1CN(c2ccccc2NC(=O)C2(c3cccs3)CCCC2)CCN1	-0.2	7.7	10.5	5.0*	0.2	7.1
COc1ccc(-c2nc3cc(C)ccc3o2)cc1NC(=O)c1ccc(Cl)cc1Cl	0.1	5.8	7.0	1.4	x	x
O=C(NNC(=O)c1ccccc1Br)c1ccc(Cl)cc1	0.0	-13.5	-5.3	1.0	x	x
CC1=NN(c2ccc(C)cc2)C(=O)C1	-1.2	2.7	12.9	-1.4	x	x
C=CCOc1ccc(/C=C2\C(=O)NC(C)=C2C(=O)OC)cc1	-0.2	-3.1	6.1	5.2*	1.3	19.0
O=C(NCSC1=NCCS1)c1ccccc1	0.0	-10.2	1.1	8.2*	-0.1	4.9
O=C(O)COc1ccc(N2C(=O)c3ccc(-c4nc5ccccc5c(=O)o4)cc3C2=O)cc1	0.1	0.0	-1.8	7.2*	-0.4	-3.3
CN1C(=O)/C(=C2/Sc3ccccc3N2C)SC1=Nc1ccc(O)cc1	-0.2	-20.6	8.9	6.4*	-0.4	-8.4
COc1ccc(NC(=O)Cn2ccsc2=N)c([N+](=O)[O-])c1	0.4	7.9	3.9	0.4	x	x
CC(=O)c1ccc2c3c(cccc13)C(=O)N(C)C2=O	-0.1	-0.6	6.9	0.1	x	x
COc1ccccc1NC(=O)Cn1c(C)cc(=O)c2cccc(C)c21	0.0	3.1	-1.4	1.1	x	x
FC(F)(F)c1ccc(Cn2cnc3c(NCc4nc5ccccc5[nH]4)nc(Nc4ccc5ncccc5c4)nc32)cc1	0.9	-5.8	5.0	-0.3	x	x
O=C1CC(c2ccc3c(c2)OCO3)c2ccc3ccccc3c2N1 (centres undefined)	-0.2	11.7	11.8	1.9	x	x
Cc1cc(NC(=O)Cn2cnc([N+](=O)[O-])n2)nn1CC(=O)NCc1ccco1	0.1	1.4	-0.1	5.5*	-0.7	-11.2
COc1ccc(S(=O)(=O)N(CC(N)=O)c2ccc(Cl)cc2)cc1	0.0	-3.5	5.8	0.1	x	x
COc1ccc(C(=O)NCCc2nnc3n2CCN(CC(C)(C)C)CC3)cc1	0.0	-1.5	5.9	0.2	x	x
CC1CCN(C(=O)COc2ccc(S(=O)(=O)NC3CCCCC3)cc2Cl)CC1	-0.2	5.5	1.6	0.5	x	x
CC(=O)Nc1ccc(C(C(F)(F)F)(C(F)(F)F)C(F)(F)F)cc1[N+](=O)[O-]	0.1	-8.2	2.6	5.0*	0.0	-4.7
CCOc1ccc(/C=C/C(=O)Nc2cc([N+](=O)[O-])ccc2C)cc1OC	-0.1	8.3	-12.2	6.5*	0.9	8.2
